T cruzi growth-1 = blocks T. cruzi growth in NIH3T3 culture | 77,000 compounds, 5.9% hits | T. cruzi beta-gal in NIH3T3, GalScreen luminescence, 90 h | inhibition, % at 8.34 µM | AID 624255;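 active means mean inhibition above about 93%, with at least 55% of replicates each passing it, limit read from the data, passing the limit was not always enough; inconclusive means only one of those two conditions holds; inactive means neither condition holds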
C diff growth = C. difficile growth inhibition; Clostridium difficile clinical isolate growth, OD600, 24 h; stronger effect = lower value; AID 1259249; 86,000 compounds, 0.25% hits; growth activity, negative = inhibition, % at 16 µg/mL (by protocol);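 active means mean growth activity at or below -80% and every replicate also at or below -80%; inconclusive means mean at or below -80% but some replicate above -80%; inactive means mean growth activity above -80%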;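 further: 0% = DMSO wells and -100% = levofloxacin 16 µg/mL wells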
Pf Dd2 growth = inhibitors of Plasmodium falciparum Dd2 growth; P. falciparum Dd2 growth, SYBR Green, 72 h; stronger effect = lower value; activity change, % at 10 µM; 94,000 compounds, 2.3% hits; AID 1159554; in the data active means activity change below about -80%; inconclusive means no clear call, values can overlap the other calls
T cruzi growth-2 = blocks T. cruzi growth in NIH3T3 host cells; shares compounds with T cruzi growth-1; T. cruzi beta-gal in NIH3T3, GalScreen luminescence, 90 h; inhibition, % at 8.35 µM; 5,600 compounds, 72% hits;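 active means mean replicate inhibition above about 95% and at least 55% of replicates individually reaching it, limit read from the data; inconclusive means only one of the two criteria is met; inactive means neither criterion is met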
T cruzi growth-3 = Trypanosoma cruzi proliferation inhibition; shares compounds with T cruzi growth-1; T. cruzi beta-gal in NIH3T3, GalScreen luminescence, 90 h; inhibition, % at 2.09 µM; 5,600 compounds, 21% hits; AID 651740;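 active means mean inhibition above about 95%, with at least 55% of replicates also reaching it, limit read from the data; inconclusive means meets just one of the two conditions; inactive means meets neither condition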;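 further: plate controls were neutral control median for no effect and positive control median for full effect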
NIH3T3 tox = NIH/3T3 (mouse) viability loss; shares compounds with T cruzi growth-1; NIH/3T3 viability, CellTiter-Glo ATP luminescence, 90 h; cytotoxicity (signal decrease), % at 8.35 µM; 5,600 compounds, 14% hits; AID 651742;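 active means mean signal decrease across replicates above about 35% based on untreated-well scatter, with enough replicates individually passing, limit read from the data; inconclusive means no rule stated though some were filed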;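 further: 0% = median of neutral control wells and 100% = median of positive control wells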
3T3 cytotox 2 = NIH/3T3 (mouse) viability loss; shares compounds with T cruzi growth-1; NIH/3T3 viability, CellTiter-Glo ATP luminescence, 90 h; 5,600 compounds, 56% hits; inhibition, % at 24.9 µM;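 active means mean loss of cell viability signal at or above a set limit, and enough replicates individually reaching it; inconclusive means meets only the mean limit or only the replicate share; inactive means meets neither condition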;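 further: 0% = median of neutral control wells and 100% = median of positive control wells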
Numbers without * were called inactive; u = inconclusive; x = not tested or not shown. This is a sample that favours compounds with a hit; in the whole collection about 6.8% have one here.

SMILES	T cruzi growth-1	C diff growth	Pf Dd2 growth	T cruzi growth-2	T cruzi growth-3	NIH3T3 tox	3T3 cytotox 2
CCN(C[C@@H]1[C@@H](c2ccc(-c3ccccc3)cc2)[C@H](CO)N1C(C)=O)C(C)=O	u	-7.5	-9.8	-49.9	-11.6	-3.4	-21.5
Cc1noc(C)c1S(=O)(=O)N(C)C[C@@H]1OCCCC[C@@H](C)Oc2ccc(NC(=O)CCCN(C)C)cc2C(=O)N([C@@H](C)CO)C[C@H]1C	-48.7	1.7	35.8	x	x	x	x
Cc1ccc(S(=O)(=O)N(C)C[C@H]2OCCCC[C@@H](C)Oc3ccc(NC(=O)NC(C)C)cc3C(=O)N([C@H](C)CO)C[C@H]2C)cc1	19.2	5.2	-60.1	x	x	x	x
N#Cc1ccc(-c2ccc([C@H]3[C@H]4CN(S(=O)(=O)c5ccccc5)CCCCN4[C@H]3CO)cc2)cc1	113.7*	3.9	-6.7	107.0*	75.7	22.4	24.0
COc1ccc(NC(=O)Nc2ccc3c(c2)C(=O)N([C@@H](C)CO)C[C@H](C)[C@@H](CN(C)S(=O)(=O)c2ccc(OC)cc2)OCCCC[C@@H](C)O3)cc1	42.0	0.1	-57.2	x	x	x	x
C[C@H]1CN([C@@H](C)CO)C(=O)c2c(c3ccccc3n2C)-c2ccccc2CO[C@H]1CN(C)C(=O)Nc1ccc2c(c1)OCO2	71.7	7.9	-63.4	x	x	x	x
CN(C)C(=O)c1cccc(-c2ccc([C@@H]3[C@H](C#N)N(C(=O)C4CCC4)[C@H]3CO)cc2)c1	100.0*	-8.0	17.4	91.6	0.6	16.0	14.8
N#C[C@@H]1[C@H](c2ccc(C#CC3CC3)cc2)[C@@H](CO)N1S(=O)(=O)c1ccccc1	u	-3.1	-70.0	102.9*	108.7*	8.2	-3.5
COc1cccc(C#Cc2ccc([C@@H]3[C@H](CO)N4C(=O)CN(C(=O)c5ccccc5)C[C@@H]34)cc2)c1	x	-1.6	-15.9	x	x	x	x
O=C(C[C@H]1C[C@@H]2c3cc(NC(=O)c4ccc5c(c4)OCO5)ccc3O[C@@H]2[C@@H](CO)O1)NC1CCCCC1	9.8	x	-36.4	x	x	x	x
O=C(C[C@@H]1C=C[C@@H](NC(=O)c2ccncc2)[C@@H](CO)O1)Nc1ccc(-c2ccccc2)cc1	x	1.1	-31.9	x	x	x	x
CCS(=O)(=O)Nc1ccc2c(c1)C(=O)N(C)[C@H]1CC[C@H](CC(=O)NC)O[C@@H]1CO2	x	2.9	14.5	x	x	x	x
Cc1noc(C)c1S(=O)(=O)N(C)C[C@@H]1OCCCC[C@@H](C)Oc2ccc(NC(=O)Nc3cccc4ccccc34)cc2C(=O)N([C@H](C)CO)C[C@@H]1C	59.2	-6.2	-51.2	x	x	x	x
CCCC#Cc1ccc2c(c1)O[C@H](CN(C)Cc1ccncc1)[C@@H](C)CN([C@@H](C)CO)S2(=O)=O	121.4*	10.0	-73.7	105.6*	100.6*	42.2*	104.0*
C[C@@H]1CN([C@H](C)CO)C(=O)Cc2cc(NC(=O)Cc3cn(C)c4ccccc34)ccc2O[C@@H]1CN(C)Cc1ccc(Oc2ccccc2)cc1	58.7	-2.2	-27.6	x	x	x	x
C[C@H](CO)N1C[C@H](C)[C@H](CN(C)S(=O)(=O)c2ccccc2C#N)OCc2ccccc2-c2c(n(C)c3ccccc23)C1=O	108.5*	-2.9	-42.6	u	58.9	15.7	46.2*
O=C(C[C@@H]1CC[C@@H]2[C@H](COC[C@H](O)CN2S(=O)(=O)c2cccc(Cl)c2)O1)Nc1ccccc1	71.4	2.0	-14.6	x	x	x	x
COc1ccccc1C#Cc1ccc([C@@H]2[C@@H](CO)N3CCCCN(C(=O)C4CC4)C[C@@H]23)cc1	89.1	-5.1	4.2	x	x	x	x
COc1ccccc1C#Cc1cnc2c(c1)C(=O)N([C@H](C)CO)C[C@@H](C)[C@H](CN(C)C(=O)CC1CC1)O2	107.8*	-0.2	-62.8	101.6*	29.6	-3.3	38.8*
C[C@H](CO)N1C[C@H](C)[C@@H](CN(C)C(=O)c2ccccc2)Oc2cc(/C=C/c3ccccc3)ccc2S1(=O)=O	u	-4.3	-69.5	103.9*	59.4	6.1	42.6*
C/C=C/c1ccc2c(c1)O[C@@H](CN(C)Cc1ccc(F)cc1)[C@H](C)CN([C@@H](C)CO)S2(=O)=O	117.5*	14.2	-60.0	98.7*	105.1*	54.0*	104.3*
CCCC#Cc1ccc([C@H]2[C@H](CO)N3CCCCN(C(=O)NC4CCCC4)C[C@@H]23)cc1	u	9.5	-35.6	85.9	u	48.2*	105.4*

High-throughput results from PubChem.
